Assay outcomes (PubChem BioAssay)
CHOP inh – inhibitors of CHOP promoter induction, primary screen, cell-based, unfolded protein response, luciferase reporter; CHO-K1 CHOP-promoter luciferase, tunicamycin-induced, 15-18 h; inhibition, % at 10 µM; 220,000 compounds, 3.8% hits; AID 2732, 2010;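 active = compounds that reduced the stress-induced luciferase reporter signal by more than about 70% of percent inhibition, limit read from the data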;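 also: 0% = tunicamycin plus vehicle and 100% = wells without tunicamycin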
Arbovirus anti – antivirals against arbovirus infection, primary screen, cell-based, full library, 10K replicate subset; arbovirus infection cell-based antiviral screen; inhibition, % at 10 µM; 200,000 compounds, 0.37% hits; AID 1251, 2008; in the data active = inhibition above about 30%
WT yeast gro inh – growth inhibition of WT strain, primary screen, mitochondrial fusion inhibitor project, WT and mutant strains, chemical genetic; inhibition, % at 10 µM; AID 1362, 2008; mitochondrial fusion phenotypic screen; 190,000 compounds, 2.1% hits; in the data active = inhibition above about 58%; tested in S. cerevisiae
L major viab – Leishmania major promastigote growth inhibition, primary screen. 200,000 compounds, 9% hits. Leishmania major promastigotes, resazurin fluorescence viability. inhibition, % at 10 µM; in the data active = inhibition above about 50%;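 also: promastigotes grown with compound for 44 hours at 28 °C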
Starred values were filed as active, the others as inactive; . = no result given. An excerpt weighted towards active compounds, which were near 12% of everything screened.

SMILES	CHOP inh	Arbovirus anti	WT yeast gro inh	L major viab
CCOc1ccc2[nH]c(=O)c(CN(Cc3ccco3)C(CC)c3nnnn3Cc3ccccc3)cc2c1 (configuration not stated)	21	-18	23	41
COc1ccc(OC)c2c1sc(=NC(=O)C1COc3ccccc3O1)n2C (configuration not stated)	-35	.	.	.
CCOC(=O)C1CCC(CNCc2ccc(Cl)cc2)CC1 (configuration not stated)	11	4	20	92*
CCOc1ccc(CCNC(=O)C2CCN(S(=O)(=O)N3CCC(C)CC3)CC2)cc1OCC	55	0	-1	-5
O=C(NCCC1=CCCCC1)C1CCC(CNc2nc(=S)[nH]c3ccccc23)CC1 (configuration not stated)	94*	-9	2	0
O=C(Nc1ccc(Br)cn1)C1CCCN1S(=O)(=O)c1ccccc1 (configuration not stated)	62	15	0	-2
Clc1cccc(Nc2nc(-c3cccnc3)cs2)c1	36	2	39	54*
COc1ccc(/C=C/C(=O)c2ccncc2)c2ccccc12	-19	-28	11	98*
Cc1ccc(-n2nnnc2-c2cnc3ccc(Cl)cc3c2-c2ccccc2)cc1	12	-12	15	-4
Cc1nc(N/C(N)=N/S(=O)(=O)c2ccc([N+](=O)[O-])cc2)nc2ccccc12	27	4	9	54*
CCC(C)(C)n1nnnc1C(c1ccncc1)N1CCN(c2cccc(OC)c2)CC1 (configuration not stated)	-5	3	1	54*
OCCC1CN(Cc2nc3c(s2)CCCC3)CCN1Cc1ccccc1 (configuration not stated)	4	.	.	.
COCCNC(=S)NNC(=O)c1ccc(-n2cnnn2)cc1	33	9	4	-7
O=C(/C=C/c1ccccc1)NC(=S)Nc1ccc2c3c(cccc13)CC2	75*	-16	3	14
CC1CCN(S(=O)(=O)c2ccc(C(=O)NNC(=O)C3CC3)cc2)CC1	-8	0	-7	3
C[N+]1=C(/C=C/Nc2ccccc2Cl)C(C)(C)c2ccccc21	20	12	48	98*
Cc1cc(Nc2ccccc2)nc(NCc2ccccc2)n1	16	-36	64	100*
COc1ccccc1CN1C[C@@H]2C[C@@H](c3ccc4nsnc4c3)N3CCC[C@@]23C1=O	42	3	9	67*
Fc1cccc2sc(Nc3nc4cc5c(cc4s3)OCCO5)nc12	27	21	21	49
COc1cccc(/C=C(/C(=O)OCC(=O)NC2CCCC(C)C2C)c2ccccc2)c1 (configuration not stated)	47	-17	34	96*
NS(=O)(=O)c1ccc(CCNC(=O)c2ccc(C#CC3(O)CCCCC3)cc2)cc1	66	5	-42	-5
CC(C)NC(=S)N1CCN(C/C=C/c2ccccc2)CC1	20	8	-4	5
CN(C)/N=C/C=C1\CCC/C(=C\c2ccc(F)c(F)c2)C1=O	12	4	10	97*
CC(C)Cc1nc2oc3c(N4CCN(CCO)CC4)ncnc3c2c2c1CCCC2	57	-33	18	52*
Cc1ccc(NC(=O)C2CC(=O)N/C(=N/N=C/c3ccco3)S2)cc1 (configuration not stated)	28	-9	-14	58*
SMILES	CHOP inh	Arbovirus anti	WT yeast gro inh	L major viab
Clc1ccc(-c2nc(/C=N/N3CCOCC3)c3ccccn23)cc1	52	2	-12	8
N#CC1=C(N)OC2=C(C(=O)CC(c3ccccc3)C2)C1c1cccnc1 (configuration not stated)	-5	8	-9	93*
Cc1ccc(OC(C)C(=O)N/N=C/c2ccccn2)cc1 (configuration not stated)	-18	-1	0	-1
CS(=O)(=O)N(CC(=O)Nc1ccc(CC#N)cc1)c1ccc(C23CC4CC(CC(C4)C2)C3)cc1	32	-11	19	47
C=CC(C)(C)c1cc2cc3ccoc3cc2oc1=O	32	0	-17	-5
COc1ccc(/C=C(/NC(=O)c2ccccc2Cl)C(=O)O)cc1	8	8	2	-8
N#CCCN(Cc1cccnc1)C(=S)Nc1ccccc1Cl	9	19	-2	23
